The panel holds about 83,000 compounds, 20% with a hit somewhere; the sample as a whole holds those more often.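 Values shown are percent growth following 48 h exposure of cells in 96-well plates to a single concentration of compound; below 10 was considered active.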 A number with no mark means an inactive call. Active and inactive are the calls of the source.
What was measured:
Test in all cases: NCI-60 one-dose screen, 48 h (100 = growth as untreated, 0 = no growth, -100 = all killed)
Settings in all cases: 10 µM
[1] = test system: HT29 colon
[2] = test system: SNB-75 CNS
[3] = test system: SNB-19 CNS
[4] = test system: U251 CNS
[5] = test system: PC-3 prostate
[6] = test system: SK-MEL-5 melanoma
[7] = test system: UACC-62 melanoma
[8] = test system: LOX IMVI melanoma
[9] = test system: SK-MEL-28 melanoma
[10] = test system: SK-MEL-2 melanoma

| SMILES | growth [1] | growth [2] | growth [3] | growth [4] | growth [5] | growth [6] | growth [7] | growth [8] | growth [9] | growth [10] |
| --- | --- | --- | --- | --- | --- | --- | --- | --- | --- | --- |
| CC/C(=C(/c1ccc(OCCN(C)C)cc1)c1ccc(OC(=O)CCCCCCCCC(=O)c2c(C)[nH]c(/C=C3\N=C(c4ccc[nH]4)C=C3OC)c2C)cc1)c1ccccc1 | 25.9% | 64.7% | 81.4% | 43.5% | 43% | 29.3% | 51.2% | 20.8% | 84.3% | 95.6% |
| CCOCCOCCOCCOCCOCCOCCOCCOCCOCCO (tested in a mixture with another compound) | -44% (active) | 32.8% | 25.2% | 7.66% (active) | 9.21% (active) | -81.6% (active) | 13.2% | -72.5% (active) | 36.5% | -61.7% (active) |
| COc1cc(-c2nnc(-c3c(-c4ccc(F)cc4)nc4ccccn34)o2)cc(OC)c1OC | 84.3% | 2.43% (active) | 78.4% | 59.5% | 90.7% | 63.3% | 89.9% | 69.7% | 87.5% | 106% |
| COc1ccccc1/C=C/C(=O)c1ccccc1 | 54.2% | 87.8% | 99.4% | 58.4% | 54.5% | 82.1% | 67.3% | 59.8% | 97.5% | 84% |
| CN1c2ccccc2[C@]2(Cc3ccccc3)Cc3ccccc3N[C@H]12 | 86.9% | 89.6% | 104% | 106% | 100% | 108% | 87.5% | 104% | 99.7% | 95% |
| Cc1cc(C)c(CCc2cc(C)c(C)cc2C)cc1C | 100% | 98.3% | 105% | 93.9% | 106% | 103% | 101% | 91.7% | 108% | 109% |
| Cc1cccc2c1O/C(=C\c1ccc([N+](=O)[O-])o1)C2=O | -67.4% (active) | 65% | 44.2% | -19.7% (active) | -36.3% (active) | -83.5% (active) | -58.9% (active) | -83.6% (active) | -56.6% (active) | -62.8% (active) |
| Cc1nc2ccccc2c(N)c1-c1cc(C)c2c(C)nc3ccccc3c2n1 | -93.5% (active) | -77.6% (active) | 22.6% | -76.6% (active) | -18.5% (active) | 62.1% | 97% | -84.7% (active) | -90.7% (active) | 96.3% |
| COc1cc(-c2cc(/C=C3\C(=O)Nc4ccc(Cl)cc43)[nH]n2)cc(OC)c1OC | 24.2% | -5.13% (active) | 49.9% | 32.1% | -13.2% (active) | -68.8% (active) | -59.6% (active) | 5.85% (active) | -1.56% (active) | -19.1% (active) |
| COc1cc(-c2cc(-c3cc4c([nH]c5ccccc54)c(-c4cc(OC)c(OC)c(OC)c4)n3)cc(-c3ccccc3)n2)cc(OC)c1OC | 44.4% | 36.2% | 66% | 62.1% | 48.3% | 40.1% | 40% | 59.5% | 62.5% | 46% |
| O=C(O)CC(Cl)C(Cl)CC(=O)O (stereo not given) | 101% | 103% | 103% | 98.6% | 98.1% | 108% | 100% | 94% | 107% | 107% |
| COc1ccc2c(c1)-c1c(c3cc(OC)ccc3n(CCN(C)C)c1=O)C2=O | -63.4% (active) | -3.22% (active) | 32.4% | 20.3% | 21.5% | 11.7% | 36.9% | -67.9% (active) | 41.3% | 14.4% |
| C=C(C(=O)c1ccccc1)C(NC(C)(C)C)c1ccccc1 (stereo not given) | -26.1% (active) | 53.6% | 80.8% | 4.4% (active) | 5.45% (active) | -25.6% (active) | 0.104% (active) | -82.2% (active) | 9.1% (active) | -13.9% (active) |
| C#Cc1ccc(-n2c(/C=C/c3ccc(O)c(OC)c3)nc3ncccc3c2=O)cc1 | 112% | 55.9% | 96.2% | 94.1% | 81.2% | 94.2% | 104% | 93.5% | 97.9% | 85.7% |
| S=c1[nH]ccn1-c1c(Cl)cccc1Cl | 105% | 102% | 90.9% | 104% | 106% | 106% | 97.3% | 99% | 101% | 140% |
| COc1ccc(OC)c(/C=C/c2nnc(Nc3ccc(Cl)cc3)o2)c1 | 76.9% | 15.8% | 84.9% | 41.8% | 74.9% | 69.8% | 75.8% | 67.7% | 92.1% | 101% |
| CCCCCCCCCCCCCCCCN(C(C)c1ccccc1)S(=O)(=O)c1ccc(OC)c(N)c1 (stereo not given) | 100% | 91.5% | 120% | 100% | 101% | 109% | 103% | 91.7% | 109% | 120% |
| Nc1ccn(C2CC(O)C(CO)O2)c(=O)n1 (stereo not given) | 110% | 97.5% | 99.7% | 105% | 99.4% | 105% | 100% | 104% | 120% | 87.8% |
| COc1ccc(C2=Nc3c(C)nn(-c4ccccc4)c3NC(c3ccc(Oc4ccnc5cc(Cl)ccc45)c(OC)c3)C2)cc1 (stereo not given) | 56.2% | 62.3% | 78.6% | 86.7% | 54.8% | 89.4% | 75.9% | 89.3% | 95.1% | 90.9% |
| Nc1ccc2c(c1)C1(CCC2)NC(=O)NC1=O (stereo not given) | 104% | 90.2% | 96.6% | 91.5% | 92% | 98.6% | 106% | 97.7% | 113% | 99.7% |
| Cc1cn(C2CCCCO2)c(=O)nc1NO (stereo not given) | 110% | 99.3% | 105% | 112% | 104% | 108% | 104% | 110% | 116% | 120% |
| O=C1/C(=C\c2ccc(Cl)cc2)CN(C(=S)Nc2ccccc2)C/C1=C\c1ccc(Cl)cc1 | -77% (active) | -36.3% (active) | -72.9% (active) | -97.7% (active) | -55.6% (active) | -73% (active) | -70.4% (active) | -80.1% (active) | -60.3% (active) | -28.4% (active) |
| COc1ccc(Nc2nc3ccc(NC(=O)NC4CCCCC4)cc3[nH]c2=O)cc1 | 106% | 82.6% | 100% | 86.2% | 94.7% | 90.9% | 94.6% | 96.2% | 93.1% | 111% |
| CS(=O)(=O)Nc1ccc(Nc2c3ccccc3nc3cc([N+](=O)[O-])ccc23)cc1 | 11.8% | 41.3% | 43.3% | 21% | 44.4% | 13.5% | 32.2% | -27.1% (active) | 43.4% | 23.3% |
| Fc1ccc(-c2nnc(-c3c(-c4ccc(F)cc4)nc4ccccn34)o2)cc1 | 79.2% | 37.4% | 92.8% | 81.2% | 84.6% | 80.4% | 92.2% | 65.4% | 85% | 120% |
| Cc1cc(N(CCCNc2ccnc3cc(Cl)ccc23)Cc2ccc3c(c2)OCO3)nc(N2CCOCC2)n1 | 3.19% (active) | 61.4% | 32.3% | 5.18% (active) | 27.1% | -88.1% (active) | 27.1% | -24.2% (active) | -44.7% (active) | 32.4% |
| NC(=O)c1ccc(-c2cccc3c(=O)nc(N4CCOCC4)oc23)cc1 | 101% | 74.5% | 99.1% | 97.7% | 89.9% | 97.8% | 92.3% | 91.1% | 103% | 102% |

Reference: PubChem BioAssay (NCI)
